Rows were chosen to be rich in hits. Some 4.1% of all compounds tested hit in one or more screens of this group.
DAX1 inh-1 = inhibitors of DAX1 repression of SF-1 activated StAR promoter | AID 652010 | HEK293T StAR-luciferase reporter, SF-1/DAX-1 repression relief | inhibition, % at 6.8 µM | 370,000 tested, 1.1% active;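 active means inhibition above the mean over all tested compounds plus 3 SD, cut at about 3.6% in these data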;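 further: 0% = DAX-1 cells with DMSO and 100% = cells lacking DAX-1 with DMSO; higher inhibition means more luminescence from relief of DAX-1 repression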
DAX1 inh-2 = inhibits human nuclear receptor DAX1. HEK293 Gal4-DAX1 luciferase reporter, luminescence. inhibition, % at 6.75 µM. AID 504766. P51843. 340,000 tested, 0.99% active;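 active means inhibition above the mean over all tested compounds plus 3 SD, cut at about 4.2% in these data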;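 further: 0% = DAX1-transfected cells with DMSO and 100% = empty-vector control cells with DMSO; inhibition shows as a rise in luminescence from relieved DAX1 repression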
hgDAF-12 ag = activates the H. glycines DAF-12 receptor ligand-binding domain; 370,000 tested, 1.8% active; activation, % at 6.8 µM; AID 687014; HEK293 GAL4-hgDAF12 UAS-luciferase reporter, agonist luminescence; normalized to butyrate control;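 active means activation above a cutoff set at the mean of all screened compounds plus 3 SD, cut at about 10% in these data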;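 further: 0% = DMSO wells and 100% = sodium butyrate wells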
ssDAF-12 act = S. stercoralis DAF-12 activation, primary screen; HEK293 ssDAF-12/GRIP1 lit1-tk-luc reporter, luminescence; % of 3 µM dafachronic acid response; activation, % at 6.8 µM; 370,000 tested, 1% active;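 active means activation above the mean over all tested compounds plus 3 SD, cut at about 0.9% in these data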;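 further: 0% = DMSO-only wells and 100% = 3 µM delta7-dafachronic acid wells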
hcDAF-12 act = H. contortus DAF-12 activation, primary screen | activation, % at 6.8 µM | HEK293 hcDAF-12 lit1-tk-luc reporter, luminescence; 0% DMSO, 100% Δ7-dafachronic acid | AID 652067 | 370,000 tested, 1.4% active;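 active means activation above the mean of all tested compounds plus 3 SD, cut at about 5.5% in these data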;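 further: 100% = response to 3 µM Δ7-dafachronic acid high control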
hgDAF12 conf = hgDAF-12 agonism, confirmation assay; AID 743050; HEK293 GAL4-hgDAF12 luciferase reporter, agonist mode; percent of butyrate response; shares compounds with hgDAF-12 ag; activation, % at 6.8 µM; 3,300 tested, 80% active;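 active means mean activation over triplicate wells above the hit cutoff derived from the earlier primary screen, cut at about 11% in these data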;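 further: 0% = DMSO low control and 100% = 2 mM sodium butyrate high control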
LXRb DAF12 ctr = activates human LXR-beta, counter-screen for DAF-12 agonists. 3,300 tested, under 10 active. shares compounds with hgDAF-12 ag. activation, % at 6.8 µM. HEK293 Gal4-LXR luciferase reporter, 24 h;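 active means mean activation of the triplicate above a set limit carried over from the primary screen, none filed active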
Target sequence (P55055 whole entry, looked up, the tested form may be a part): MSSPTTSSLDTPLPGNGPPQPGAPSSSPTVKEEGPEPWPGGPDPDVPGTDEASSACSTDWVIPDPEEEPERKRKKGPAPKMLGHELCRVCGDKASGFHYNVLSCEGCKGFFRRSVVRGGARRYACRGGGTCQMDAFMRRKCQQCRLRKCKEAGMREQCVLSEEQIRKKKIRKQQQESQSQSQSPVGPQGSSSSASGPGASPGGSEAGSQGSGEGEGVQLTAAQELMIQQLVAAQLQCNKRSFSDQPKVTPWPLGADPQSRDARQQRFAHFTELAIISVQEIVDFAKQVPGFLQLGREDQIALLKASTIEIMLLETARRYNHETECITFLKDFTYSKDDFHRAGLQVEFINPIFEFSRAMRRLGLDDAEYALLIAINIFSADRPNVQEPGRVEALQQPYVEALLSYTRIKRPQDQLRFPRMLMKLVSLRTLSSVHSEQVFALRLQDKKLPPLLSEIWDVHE
* hit, by the source's call; . = no result shown.

SMILES	DAX1 inh-1	DAX1 inh-2	hgDAF-12 ag	ssDAF-12 act	hcDAF-12 act	hgDAF12 conf	LXRb DAF12 ctr
COc1cc2c(cc1OC)C(O)=CC(=O)C2=O	0	0	-2	0	0	.	.
Cc1ccc(Nc2nc(N)nc(CSc3ncccn3)n2)cc1	2	2	16*	1	3	14*	1
CCCC(=O)N=C1SC2CS(=O)(=O)CC2N1c1ccc(-c2nc3ccc(C)cc3s2)cc1 (configuration not stated)	2	1	18*	0	6.0*	9	1
C(=Cc1cnc2ccccc2n1)c1ccc2c(c1)OCO2	0	-5	-7	-1	-2	.	.
Cn1c2c(c3ccccc31)CCN(CCCCN1CCN(c3ccccc3)CC1)C2=O	0	1	-2	-1	-1	.	.
Cc1[nH]c2ccccc2c1Cc1n[nH]c(=S)n1C	-1	1	1	-1	1	.	.
COc1cccc(Cn2cc(COC(=O)NCCc3c[nH]c4ccccc34)nn2)c1	-1	.	-2	-1	-1	.	.
O=C(CC1CCCCC1)Nc1nc2ccccc2s1	2	3	14*	-1	4	17*	1
COc1cc(/C=N/O)ccc1OCc1ccccc1Cl	2	1	14*	0	5	16*	1
CC(=O)c1cccc(NC(=S)NC(=O)c2ccc(C)cc2)c1	4.0*	0	15*	0	2	15*	1
O=[N+]([O-])c1cccc(S(=O)(=O)Nc2ccc(-c3ccc(N4CCOCC4)nn3)cc2)c1	1	0	-2	-1	-1	.	.
CC(=O)N1CCN(S(=O)(=O)c2cccc(C(=O)OCC(=O)NCc3ccccc3Cl)c2)CC1	1	0	7	-1	2	.	.
C(=C\c1nnc2c3ccccc3ncn12)/c1ccccc1	1	-2	15*	2.5*	6.1*	18*	1
Cc1ccc(-c2nnc(SCC(=O)Nc3ccc(F)cc3F)n2Cc2ccco2)cc1	1	.	2	-2	-2	.	.
O=C(N/N=C\c1ccc2c(c1)OCO2)c1ccco1	3	4	14*	1	2	12*	1
O=c1c(-c2ccc3c(c2)OCCO3)coc2cc(O)cc(O)c12	3	2	14*	0	4	15*	1
c1ccc(-c2nc3ccccc3nc2-c2ccc(CN3CCC(c4nc5ccccc5[nH]4)CC3)cc2)cc1	-1	.	-2	-1	2	.	.
C[C@]12Cc3ccccc3C1CC1=N[C@@H](c3ccc(C(F)(F)F)cc3)O[C@@]13C[C@@H]2C(=O)N3C1CCN(Cc2ccccc2)CC1 (some centres not stated)	2	.	1	0	2	.	.
Oc1ccc(-c2cn3ccccc3n2)cc1	2	2	13*	1	4	15*	1
O=C1CC(/C=C/c2ccc(Cl)cc2)=Nc2ccccc2N1	1	3	17*	-1	2	8	1
Cc1ccc(-c2nc(-c3ccncc3)no2)cc1	1	3	15*	0	4	15*	1
COC(=O)[C@@]1(C(C)C)N=C(c2cc(OC)c(OC)c(OC)c2)[C@]2(O1)C(=O)N(C)c1ccc(Br)cc12	-2	.	0	-1	0	.	.
CCCCCCC[N+](CC)(CC)CCCCc1ccc(Cl)cc1	-5	-1	-4	-2	-2	.	.
O=C(NCCN1CCOCC1)c1cc(-c2cccs2)on1	-1	3	20*	0	1	29*	0
CC(=O)Nc1cc2c(ccc3ccccc32)oc1=O	0	.	3	-1	-2	.	.
SMILES	DAX1 inh-1	DAX1 inh-2	hgDAF-12 ag	ssDAF-12 act	hcDAF-12 act	hgDAF12 conf	LXRb DAF12 ctr
Cc1cc(C(=O)CSc2nn(-c3ccccc3)c(=S)s2)c(C)n1Cc1ccco1	-1	-3	-5	-2	-2	.	.
O=C1c2ccccc2CN2C(=O)c3ccccc3CN12	-1	1	1	0	0	.	.
Cc1ccc2nc(-c3ccc(NC(=O)CSc4nnc(-c5cc(C)[nH]n5)n4N)cc3)sc2c1	4.4*	.	13*	0	1	11*	1
CCN(CC)c1ccc(NC(=S)NC(=O)c2ccco2)cc1	3	0	16*	-2	0	6	0
O=C(NCCCN1CCOCC1)c1cc(-c2ccccc2)on1	1	3	26*	-1	3	27*	0
Cc1noc(C)c1COc1ccc(C(=O)Nc2cccnc2)cc1	-1	-1	0	-2	-2	.	.
CN1CCN(C(=O)C2Cc3c(-c4ccc5c(c4)OCO5)ccnc3O2)CC1 (configuration not stated)	0	.	1	-1	0	.	.
N#Cc1ccccc1OCc1nnc(-c2ccccc2Br)o1	2	2	15*	0	4	11*	1
O=[N+]([O-])c1cccc(-n2nnnc2CN2CCCC2)c1	0	-1	1	-2	0	.	.
c1ccc(-c2nc(-c3cccs3)[nH]c2-c2ccccc2)cc1	-1	0	-2	-1	-1	.	.
COc1ccc(-c2ccc(C(=O)Nc3ccc(Cl)cc3)c3occc23)c(C)c1	2	.	18*	-1	0	8	0
CCn1ncc(C(=O)Nc2cccc(Cl)c2)c1C	3	3	18*	0.9*	5	12*	0
c1ccc(CSc2nnc(-c3cccnc3)o2)cc1	1	2	9	-1	0	.	.
CC(=O)OC1CCC2(C)C(CCC3C4CC=C(C(C)=O)C4(C)OC(=O)CC32)C1 (configuration not stated)	-3	-4	-18	-2	-4	.	.
Cc1csc(NC(=O)c2ccc(Br)s2)n1	0	1	17*	0	3	13*	1
CCN(CC)C(=O)CC[C@@H]1CC[C@]2(CCCN(Cc3ccccc3)C2)O1	0	.	0	-1	0	.	.
Cc1ccc2nc(-c3ccc(NC(=O)CSc4nccc(=O)[nH]4)cc3)sc2c1	2	2	14*	0	5	12*	1
Cc1ccc(Nc2nnc(SCC(=O)Nc3cccnc3Cl)s2)cc1C	0	-1	14*	-1	2	5	0
Cc1cc(NC(=O)c2cccc(Oc3ccccc3)c2)n[nH]1	3.7*	3	19*	0	4	13*	0
COc1cc(/C=C/c2nnc3c4ccccc4ncn23)cc(OC)c1OC	-2	-2	-4	-2	-4	.	.
O=C(O)CCCCCNC(=O)C(=O)C1C(=O)Nc2ccccc21 (configuration not stated)	0	0	0	1	4	.	.
COc1cccc(-c2ncc3ccccc3c2COC(=O)c2cccc(Br)c2)c1	1	0	1	-2	-1	.	.
COc1oc(-c2ccccc2C)nc1C(F)(F)F	0	1	1	-1	-1	.	.

Source: PubChem BioAssay
